PubChem BioAssay (EPA / NIEHS)
Calls of active or inactive are those of the source. Rule for the calls: active = hit-call score of the fitted dose curve at least 0.9, where 1 is the maximum; inactive = score below 0.9.

Experiments:
[1] = ATG_ISRE_CIS: Attagene CIS-FACTORIAL HepG2 Assay for human Interferon Regulatory Factor 1 (IRF1) binding to an Interferon-Stimulated Response Element (ISRE) (AID 2282948); conditions: HepG2 ISRE cis-reporter (Attagene), mRNA transcription readout; actives raise or lower the signal
Summary of the method: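 HepG2 cells transiently transfected with multiplexed cis-promoter reporter units; after 24 h compound exposure, reporter mRNA quantified by RT-PCR, FAM labelling, HpaI digestion and capillary electrophoresis. Bidirectional fit versus DMSO baseline.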

[2] = ATG_M_32_CIS: Attagene CIS-FACTORIAL HepG2 Assay for M32 Transcription Factor (Internal Marker) (AID 2282949); conditions: HepG2 Attagene cis-factorial M32 reporter, mRNA; actives raise or lower the signal;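 note: background control marker of the multiplexed CIS panel rather than a real target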
Summary of the method: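 Following 24 h chemical exposure of HepG2 cells transiently expressing cis-promoter reporter constructs, reporter transcript levels were determined by RT-PCR with fluorescent labelling and capillary electrophoresis, then fitted bidirectionally against DMSO.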

[3] = ATG_M_06_CIS: Attagene CIS-FACTORIAL HepG2 Assay for M06 Transcription Factor (Internal Marker) (AID 2282950); conditions: HepG2 Attagene CIS-FACTORIAL M06 internal marker reporter; actives raise or lower the signal
Summary of the method: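 Measured 24 h post-dosing in transiently transfected HepG2 cells, this internal-marker endpoint reports reporter mRNA via RT-PCR with fluorescent primer extension and capillary electrophoresis. DMSO served as negative control and baseline for bidirectional fitting.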

[4] = biological target: Hypoxia-inducible factor 1-alpha (Homo sapiens) (UniProt Q16665); test: ATG_HIF1a_CIS: Attagene CIS-FACTORIAL HepG2 Assay for human Hypoxia Inducible Factor 1 (HIF1A) (AID 2282951); conditions: HepG2 Attagene cis-factorial HIF1a reporter transcription; actives raise or lower the signal
Hypoxia-inducible factor 1-alpha (Homo sapiens), sequence (Q16665 whole entry, looked up): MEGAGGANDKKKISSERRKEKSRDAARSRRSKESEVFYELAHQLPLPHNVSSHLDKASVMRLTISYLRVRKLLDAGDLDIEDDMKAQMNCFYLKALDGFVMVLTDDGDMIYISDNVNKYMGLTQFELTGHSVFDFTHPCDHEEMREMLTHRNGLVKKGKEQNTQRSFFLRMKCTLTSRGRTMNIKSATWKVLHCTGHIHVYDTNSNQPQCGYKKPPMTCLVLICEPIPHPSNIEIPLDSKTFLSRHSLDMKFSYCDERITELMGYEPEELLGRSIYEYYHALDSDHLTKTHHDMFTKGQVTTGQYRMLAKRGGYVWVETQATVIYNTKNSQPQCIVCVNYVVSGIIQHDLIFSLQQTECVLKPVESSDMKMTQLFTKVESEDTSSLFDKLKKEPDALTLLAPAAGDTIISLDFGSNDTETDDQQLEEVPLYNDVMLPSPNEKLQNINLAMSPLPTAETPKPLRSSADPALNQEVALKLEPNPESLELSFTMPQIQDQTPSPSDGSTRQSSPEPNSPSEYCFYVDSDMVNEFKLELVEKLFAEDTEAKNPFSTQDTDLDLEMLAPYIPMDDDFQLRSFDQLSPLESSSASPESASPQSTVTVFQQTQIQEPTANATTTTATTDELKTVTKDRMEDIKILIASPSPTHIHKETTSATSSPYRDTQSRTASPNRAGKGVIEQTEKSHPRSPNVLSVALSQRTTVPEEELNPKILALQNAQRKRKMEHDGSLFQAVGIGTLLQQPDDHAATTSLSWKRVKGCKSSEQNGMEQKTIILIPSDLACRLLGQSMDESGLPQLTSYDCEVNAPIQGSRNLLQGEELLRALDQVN
Summary of the method: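 Dosed 24 h, transfected HepG2 cells yielded total RNA whose reporter transcripts were RT-PCR-amplified and sized by capillary electrophoresis using fluorescent labelling; DMSO defined baseline, with gain and loss of signal both fitted.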

[5] = biological target: Hepatocyte nuclear factor 6 (Homo sapiens) (UniProt Q9UBC0); test: ATG_HNF6_CIS: Attagene CIS-FACTORIAL HepG2 Assay for human Hepatocyte Nuclear Factor 6 (HNF6) (AID 2282952); conditions: HepG2 Attagene cis-factorial HNF6 reporter transcription; actives raise or lower the signal
Hepatocyte nuclear factor 6 (Homo sapiens), sequence (Q9UBC0 whole entry, looked up): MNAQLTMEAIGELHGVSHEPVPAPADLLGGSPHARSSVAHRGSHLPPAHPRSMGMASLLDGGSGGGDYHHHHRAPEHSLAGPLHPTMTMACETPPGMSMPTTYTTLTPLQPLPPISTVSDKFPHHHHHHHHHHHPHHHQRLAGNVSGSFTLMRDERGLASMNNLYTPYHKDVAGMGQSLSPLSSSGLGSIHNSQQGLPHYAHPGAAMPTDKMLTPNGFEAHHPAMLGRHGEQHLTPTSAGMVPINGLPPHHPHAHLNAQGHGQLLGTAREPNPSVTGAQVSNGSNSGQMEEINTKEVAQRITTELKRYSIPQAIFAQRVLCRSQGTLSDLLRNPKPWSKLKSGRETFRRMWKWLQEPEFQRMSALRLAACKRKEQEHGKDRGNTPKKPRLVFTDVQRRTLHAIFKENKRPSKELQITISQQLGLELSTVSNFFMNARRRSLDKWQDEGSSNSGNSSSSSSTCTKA
Summary of the method: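 Multiplexed mRNA reporter assay in transfected HepG2; 24 h dosing; RT-PCR plus capillary electrophoresis fluorescence; DMSO-referenced bidirectional curve fitting.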

[6] = ATG_MRE_CIS: Attagene CIS-FACTORIAL HepG2 Assay for human Metal Responsive Element (MRE) (AID 2282954); conditions: HepG2 MRE cis-reporter transcription, Attagene multiplex; actives raise or lower the signal
Summary of the method: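 HepG2 cells transiently transfected with multiple cis-element reporter units measure endogenous MTF1-driven transcription. After 24 h compound exposure, reporter mRNA is quantified by RT-PCR with 6-FAM labelling, HpaI digestion and capillary electrophoresis; bidirectional fits versus DMSO.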

[7] = ATG_PBREM_CIS: Attagene CIS-FACTORIAL HepG2 Assay for human Phenobarbital-responsive Enhancer Module (PBREM) (AID 2282955); conditions: HepG2 PBREM cis-reporter, Attagene multiplexed transcription; actives raise or lower the signal
Summary of the method: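 Transfected liver-derived HepG2 cells exposed 24 h; PBREM reporter transcript quantified via RT-PCR and capillary electrophoresis, with activity in either direction referenced to DMSO.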

[8] = biological target: Paired box protein Pax-6 (Homo sapiens) (UniProt P26367); test: ATG_Pax6_CIS: Attagene CIS-FACTORIAL HepG2 Assay for human Paired Box 6 (PAX6) (AID 2282956); conditions: HepG2 CIS-FACTORIAL PAX6 reporter transcription, RNA readout; actives raise or lower the signal
Paired box protein Pax-6 (Homo sapiens), sequence (P26367 whole entry, looked up): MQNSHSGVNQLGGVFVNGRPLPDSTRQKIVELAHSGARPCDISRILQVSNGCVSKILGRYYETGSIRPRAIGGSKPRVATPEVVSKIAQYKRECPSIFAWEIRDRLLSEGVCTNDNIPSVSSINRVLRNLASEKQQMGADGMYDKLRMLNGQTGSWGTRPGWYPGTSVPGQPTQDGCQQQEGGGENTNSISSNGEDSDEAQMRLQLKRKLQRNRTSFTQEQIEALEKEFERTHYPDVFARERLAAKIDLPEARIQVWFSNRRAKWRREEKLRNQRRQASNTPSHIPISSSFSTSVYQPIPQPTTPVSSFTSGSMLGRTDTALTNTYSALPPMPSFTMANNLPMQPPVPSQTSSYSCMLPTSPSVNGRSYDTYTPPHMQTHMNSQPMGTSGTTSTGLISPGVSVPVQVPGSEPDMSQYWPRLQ
Summary of the method: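 HepG2 cells transiently transfected with multiplexed cis-promoter reporter units (endogenous TF activity) were dosed for 24 h. Reporter mRNA was quantified by RT-PCR, 6-FAM labeling, HpaI digestion and capillary electrophoresis; bidirectional fitting versus DMSO baseline.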

[9] = ATG_PXRE_CIS: Attagene CIS-FACTORIAL HepG2 Assay for human Pregnane X Receptor Element (PXRE) (AID 2282957); conditions: HepG2 Attagene CIS-FACTORIAL PXRE reporter, mRNA; actives raise or lower the signal
Summary of the method: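 Cells: HepG2, transiently transfected reporter units under cis promoter control. Exposure: 24 h. Detection: reporter mRNA via RT-PCR/CE fluorescence; bidirectional fitting, DMSO-referenced.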

[10] = ATG_Sox_CIS: Attagene CIS-FACTORIAL HepG2 Assay for human SRY-box transcription factor (SOX) (AID 2282960); conditions: HepG2 Attagene cis-factorial SOX reporter, mRNA; actives raise or lower the signal
Summary of the method: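 Gain- or loss-of-signal endpoint, fitted bidirectionally with DMSO as negative control. Based on reporter mRNA from transfected HepG2 cells harvested 24 h post-treatment and quantified via RT-PCR and capillary electrophoresis.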

[11] = biological target: Transcription factor Sp1 (Homo sapiens) (UniProt P08047); test: ATG_Sp1_CIS: Attagene CIS-FACTORIAL HepG2 Assay for human Specificity Protein 1 (Sp1) (AID 2282961); conditions: HepG2 Sp1 cis-reporter transcription, actives raise or lower the signal
Transcription factor Sp1 (Homo sapiens), sequence (P08047 whole entry, looked up, the tested form may be a part): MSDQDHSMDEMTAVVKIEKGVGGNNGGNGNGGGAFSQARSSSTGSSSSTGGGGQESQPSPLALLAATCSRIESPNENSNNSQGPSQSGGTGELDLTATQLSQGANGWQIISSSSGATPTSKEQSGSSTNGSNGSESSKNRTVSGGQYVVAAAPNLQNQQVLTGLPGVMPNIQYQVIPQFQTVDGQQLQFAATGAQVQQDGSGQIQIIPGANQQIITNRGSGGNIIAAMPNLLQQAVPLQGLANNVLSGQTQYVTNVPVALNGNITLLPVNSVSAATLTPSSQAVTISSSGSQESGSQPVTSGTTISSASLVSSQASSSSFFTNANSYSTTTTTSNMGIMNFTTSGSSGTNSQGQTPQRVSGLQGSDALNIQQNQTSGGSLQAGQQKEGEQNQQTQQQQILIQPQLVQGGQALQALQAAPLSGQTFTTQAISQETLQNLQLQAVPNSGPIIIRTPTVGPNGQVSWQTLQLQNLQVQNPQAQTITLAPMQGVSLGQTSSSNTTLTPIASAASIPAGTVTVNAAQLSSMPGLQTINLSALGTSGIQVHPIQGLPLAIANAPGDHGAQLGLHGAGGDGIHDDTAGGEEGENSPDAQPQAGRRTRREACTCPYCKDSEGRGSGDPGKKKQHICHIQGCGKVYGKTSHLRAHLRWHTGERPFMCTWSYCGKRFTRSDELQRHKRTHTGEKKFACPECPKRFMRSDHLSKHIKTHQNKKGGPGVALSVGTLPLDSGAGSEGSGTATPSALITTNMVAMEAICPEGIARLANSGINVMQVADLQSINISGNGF
Summary of the method: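 Endpoint reflects endogenous Sp1 transcriptional activity, not an exogenous fusion protein: HepG2 cells with transfected cis-regulated reporters, 24 h dosing, RT-PCR/capillary electrophoresis mRNA read-out, DMSO-normalised bidirectional fit.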

[12] = ATG_SREBP_CIS: Attagene CIS-FACTORIAL HepG2 Assay for human Sterol Regulatory Element Binding (SREBP) (AID 2282962); conditions: HepG2 Attagene cis-factorial SREBP reporter, mRNA; actives raise or lower the signal
Summary of the method: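 HepG2 cells transiently transfected with multiplexed cis-element reporter units report endogenous transcription factor activity. After 24 h of chemical exposure, reporter mRNA was quantified by RT-PCR, 6-FAM labelling, HpaI digestion and capillary electrophoresis; bidirectional fits used DMSO as baseline.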

[13] = ATG_TA_CIS: Attagene CIS-FACTORIAL HepG2 Assay for human TA Basal Promoter (AID 2282964); conditions: HepG2 Attagene CIS-factorial TA basal promoter reporter; actives raise or lower the signal
Summary of the method: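 Cis-factorial format in HepG2: reporters report endogenous factors, not chimeric Gal4 fusions. After 24 h treatment, reporter transcripts were measured by RT-PCR-capillary electrophoresis fluorescence, analysed bidirectionally versus DMSO.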

[14] = ATG_TCF_b_cat_CIS: Attagene CIS-FACTORIAL HepG2 Assay for human T-Cell-Factor with beta-catenin (TCF/b-cat) (AID 2282965); conditions: HepG2 TCF/beta-catenin cis-reporter transcription, actives raise or lower the signal
Summary of the method: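 Using capillary electrophoresis as the read-out, labelled reporter cDNA fragments from transiently transfected HepG2 were sized and quantified. Exposure lasted 24 hours; activity in either direction was referenced to DMSO.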

[15] = biological target: Heat shock factor protein 1 (Homo sapiens) (UniProt Q00613); test: ATG_HSE_CIS: Attagene CIS-FACTORIAL HepG2 Assay for human Heat Shock Transcription Factor 1 (HSE) (AID 2282953); conditions: HepG2 HSE cis-reporter, Attagene RNA transcription; actives raise or lower the signal
Heat shock factor protein 1 (Homo sapiens), sequence (Q00613 whole entry, looked up): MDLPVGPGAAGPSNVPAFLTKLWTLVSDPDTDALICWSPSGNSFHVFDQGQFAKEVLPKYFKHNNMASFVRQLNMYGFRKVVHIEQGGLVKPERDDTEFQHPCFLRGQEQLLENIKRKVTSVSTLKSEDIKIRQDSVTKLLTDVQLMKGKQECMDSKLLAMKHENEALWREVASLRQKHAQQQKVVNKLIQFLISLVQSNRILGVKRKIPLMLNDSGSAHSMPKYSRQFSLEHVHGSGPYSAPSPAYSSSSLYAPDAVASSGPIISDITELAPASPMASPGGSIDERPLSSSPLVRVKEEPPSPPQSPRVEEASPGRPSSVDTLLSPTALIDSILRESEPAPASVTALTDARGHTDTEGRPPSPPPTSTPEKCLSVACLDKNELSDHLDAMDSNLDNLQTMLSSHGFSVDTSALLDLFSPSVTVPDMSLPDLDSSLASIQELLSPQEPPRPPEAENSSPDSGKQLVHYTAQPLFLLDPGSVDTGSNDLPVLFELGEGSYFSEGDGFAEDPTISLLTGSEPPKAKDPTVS
Summary of the method: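 Reporter mRNA induction in HepG2 is measured 24 h after dosing, using transiently transfected multiplexed cis-regulated reporter units. Signal comes from capillary electrophoresis of labelled RT-PCR products, with DMSO as negative control.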

[16] = ATG_PPRE_CIS: Attagene CIS-FACTORIAL HepG2 Assay for human Peroxisome Proliferator-activated Response Element (PPRE) (AID 2282958); conditions: HepG2 PPRE cis-element reporter, Attagene transcription factor profiling; actives raise or lower the signal
Summary of the method: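 Measured endpoint: PPRE-controlled reporter mRNA, detected by RT-PCR and capillary electrophoresis fluorescence, from transiently transfected HepG2 cells 24 h after dosing. Curves fitted in both directions using DMSO baseline.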

[17] = ATG_RORE_CIS: Attagene CIS-FACTORIAL HepG2 Assay for human RAR-related Orphan Receptor Element (RORE) (AID 2282959); conditions: HepG2 Attagene cis-factorial RORE reporter, mRNA; actives raise or lower the signal
Summary of the method: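 Transiently transfected HepG2 reporter cells were treated 24 h. Reporter transcripts were detected by RT-PCR and capillary electrophoresis, with bidirectional fitting against DMSO.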

[18] = biological target: Signal transducer and activator of transcription 3 (Homo sapiens) (UniProt P40763); test: ATG_STAT3_CIS: Attagene CIS-FACTORIAL HepG2 Assay for human Signal Transducer and Activator of Transcription 3 (STAT3) (AID 2282963); conditions: HepG2, Attagene cis-factorial STAT3 reporter transcription; actives raise or lower the signal
Signal transducer and activator of transcription 3 (Homo sapiens), sequence (P40763 whole entry, looked up): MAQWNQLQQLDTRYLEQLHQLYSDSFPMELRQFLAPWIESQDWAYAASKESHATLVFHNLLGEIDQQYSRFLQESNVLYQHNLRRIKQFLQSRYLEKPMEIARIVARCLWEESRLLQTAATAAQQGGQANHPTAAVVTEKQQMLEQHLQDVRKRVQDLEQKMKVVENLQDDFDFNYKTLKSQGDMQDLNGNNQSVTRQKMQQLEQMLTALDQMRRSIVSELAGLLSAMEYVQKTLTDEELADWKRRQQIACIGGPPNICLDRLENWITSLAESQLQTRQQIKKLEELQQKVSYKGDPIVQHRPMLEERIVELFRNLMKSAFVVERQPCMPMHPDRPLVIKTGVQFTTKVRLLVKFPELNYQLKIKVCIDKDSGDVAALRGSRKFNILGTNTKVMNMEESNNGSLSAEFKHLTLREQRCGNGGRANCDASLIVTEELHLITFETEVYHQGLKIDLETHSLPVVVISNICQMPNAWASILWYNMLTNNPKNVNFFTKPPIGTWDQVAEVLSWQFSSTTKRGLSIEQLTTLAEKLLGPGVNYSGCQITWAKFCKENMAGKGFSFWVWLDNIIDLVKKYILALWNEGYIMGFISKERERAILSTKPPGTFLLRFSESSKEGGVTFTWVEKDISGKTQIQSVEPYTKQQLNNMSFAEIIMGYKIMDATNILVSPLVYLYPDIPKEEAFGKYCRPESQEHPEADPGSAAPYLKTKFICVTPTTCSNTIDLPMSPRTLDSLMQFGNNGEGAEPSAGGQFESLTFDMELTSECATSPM
Summary of the method: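 HepG2 cells transiently transfected with cis-element-driven multiple reporter transcription units; after 24 h chemical exposure, reporter mRNA measured by RT-PCR, 6-FAM primer-extension labelling, HpaI digestion and capillary electrophoresis. Bidirectional fitting versus DMSO baseline.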

Measured: AC50

CNC[C@H](O)c1cccc(O)c1
active: [9] 34.2 µM
not listed: [15] | [16] | [17] | [18]
inactive: all other assays above

O=C1C(c2[nH]c3ccc(S(=O)(=O)O)cc3c2O)=Nc2ccc(S(=O)(=O)O)cc21
not listed: [1] | [7]
inactive: all other assays above

CC[Si](OC(C)=O)(OC(C)=O)OC(C)=O
active: [7] 18.7 µM | [9] 6.28 µM
not listed: [15]
inactive: all other assays above

O=CCCc1ccccc1
active: [9] 23.6 µM
not listed: [7] | [16] | [17]
inactive: all other assays above

C=C(C)C1CCC(C)CC1O (centres undefined)
not listed: [2] | [7] | [16]
inactive: all other assays above

O=c1oc(=O)c2cc3c(=O)oc(=O)c3cc12
not listed: [1] | [2] | [4]
inactive: all other assays above

NCCNCCN
not listed: [4] | [14]
inactive: all other assays above

CCN(CC)CCOC(=O)c1ccc(N)cc1
active: [9] 45.9 µM
not listed: [4] | [14] | [16]
inactive: all other assays above

CN1[C@@H]2CC(OC(=O)[C@H](CO)c3ccccc3)C[C@H]1[C@@H]1O[C@@H]12 (some centres undefined)
not listed: [4] | [5] | [15]
inactive: all other assays above

CC1(C)OC[C@@H]2O[C@@]3(C(=O)O)OC(C)(C)O[C@H]3[C@@H]2O1
not listed: [2] | [13] | [15] | [16] | [17]
inactive: all other assays above

CCCOCC(C)O (centres undefined)
active: [4] 24.8 µM
not listed: [7] | [9]
inactive: all other assays above

CCCC(=O)OCCC(C)CCC=C(C)C (centres undefined)
active: [9] 56.1 µM
not listed: [5] | [12] | [18]
inactive: all other assays above

CC(C)=CCC/C(C)=C/COC=O
not listed: [4] | [18]
inactive: all other assays above

CC(C)C(C)(C)C(C)(C)C(C)(C)S
active: [9] 4.43 µM
not listed: [7]
inactive: all other assays above

CCn1c2ccccc2c2cc(N)ccc21
active: [7] 37 µM | [9] 3.35 µM | [16] 100 µM | [17] 67.9 µM
not listed: [2] | [12]
inactive: all other assays above

CC(C)[C@H]1CC[C@@H](C)CC1=O
not listed: [7] | [9] | [14] | [16] | [18]
inactive: all other assays above

CC(=O)c1c(C)cc(C(C)(C)C)cc1C
active: [9] 27.1 µM
not listed: [12] | [15] | [17]
inactive: all other assays above
